Here are results for nine compounds from PubChem BioAssay.

Test [1] concerns PRMT1 (protein arginine N-methyltransferase 1). In words: PRMT1 binders on small-molecule microarrays, primary screen, biochemical, small-molecule microarray, 635 nm fluorescence (AID 1088).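 Also: binding of Prmt1 protein to compounds spotted on small-molecule microarray slides.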 The following applies: small-molecule microarray binding, higher = more signal.
Test [2] is described as follows: yeast growth modulation, basal conditions, primary screen, YJM789 clinical isolate, OD600, 24 h (AID 1089).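 Also: growth of clinical yeast isolate S. cerevisiae YJM 789 seeded 1000 cells per well; test concentration not given here.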 The following applies: S. cerevisiae YJM789 growth, higher = more signal, called active from +8 up or from −8 down.
The nature of test [3]: fission yeast growth modulation, primary screen, strain 972, OD600, 24 h, no modulator (AID 1090).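 Also: basal condition with compound alone and no growth modifier present; test concentration not given here.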 The following applies: S. pombe 972 growth, higher = more signal, called active from +8 up or from −8 down.
Test [4] in a line: S. cerevisiae growth modulation with rapamycin, primary screen, strain BY4716, OD600, 96 h (AID 1091). Also: test concentration not given here. Conditions: higher = more signal, called active from +8 up or from −8 down.
Test [5] has as its target Torsin-1A-interacting protein 2 (Homo sapiens) (UniProt Q8NFQ8). The test can be described thus: LULL1 binders on small-molecule microarray, primary screen, cell lysate, human LULL1 lysate, 635/667 nm fluorescence (AID 1092).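 Also: probe is lysate of COS7 cells overexpressing human LULL1; score merges per-feature 667 nm fluorescence with signal-to-noise.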 The following applies: hLULL1 lysate binding, 635 nm fluorescence, higher = more signal.
Test [6] in a line: E. coli growth modulation, two-sided OD650, primary screen, E. coli filamentation project, strain DRC41, 24 h (AID 1093).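 Also: MC1000 strain lacking acrAB efflux and sulA so SOS filamentation is blocked; test concentration not given here.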 The following applies: OD650, 24 h, higher = more signal, called active from +8 up or from −8 down.
Test [7] is described as follows: small-molecule microarray binders of probe aLefty2, primary screen, biochemical, biotinylated probe, 635/667 nm fluorescence (AID 1094).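 Also: score merges spot fluorescence near 667 nm with spot signal-to-noise ratio.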 Conditions: higher = more signal.
Test [8] has as its system Noggin (protein binding on small-molecule microarray). The test can be described thus: Noggin binders on small-molecule microarray, primary screen, biochemical, 635/667 nm fluorescence (AID 1095).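 Also: score merges 667 nm feature fluorescence with signal to noise over triplicate slides.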 Conditions: 635 nm fluorescence, higher = more signal.
The target of test [9] is Neurogenic locus notch homolog protein 3 (Homo sapiens) (UniProt Q9UM47). The test can be described thus: NOTCH3 binders on small-molecule microarray, primary screen, biochemical, 635/667 nm fluorescence (AID 1096). The following applies: NOTCH3 binding, 635 nm fluorescence, higher = more signal.
Neurogenic locus notch homolog protein 3 (Homo sapiens), sequence (Q9UM47 whole entry, looked up): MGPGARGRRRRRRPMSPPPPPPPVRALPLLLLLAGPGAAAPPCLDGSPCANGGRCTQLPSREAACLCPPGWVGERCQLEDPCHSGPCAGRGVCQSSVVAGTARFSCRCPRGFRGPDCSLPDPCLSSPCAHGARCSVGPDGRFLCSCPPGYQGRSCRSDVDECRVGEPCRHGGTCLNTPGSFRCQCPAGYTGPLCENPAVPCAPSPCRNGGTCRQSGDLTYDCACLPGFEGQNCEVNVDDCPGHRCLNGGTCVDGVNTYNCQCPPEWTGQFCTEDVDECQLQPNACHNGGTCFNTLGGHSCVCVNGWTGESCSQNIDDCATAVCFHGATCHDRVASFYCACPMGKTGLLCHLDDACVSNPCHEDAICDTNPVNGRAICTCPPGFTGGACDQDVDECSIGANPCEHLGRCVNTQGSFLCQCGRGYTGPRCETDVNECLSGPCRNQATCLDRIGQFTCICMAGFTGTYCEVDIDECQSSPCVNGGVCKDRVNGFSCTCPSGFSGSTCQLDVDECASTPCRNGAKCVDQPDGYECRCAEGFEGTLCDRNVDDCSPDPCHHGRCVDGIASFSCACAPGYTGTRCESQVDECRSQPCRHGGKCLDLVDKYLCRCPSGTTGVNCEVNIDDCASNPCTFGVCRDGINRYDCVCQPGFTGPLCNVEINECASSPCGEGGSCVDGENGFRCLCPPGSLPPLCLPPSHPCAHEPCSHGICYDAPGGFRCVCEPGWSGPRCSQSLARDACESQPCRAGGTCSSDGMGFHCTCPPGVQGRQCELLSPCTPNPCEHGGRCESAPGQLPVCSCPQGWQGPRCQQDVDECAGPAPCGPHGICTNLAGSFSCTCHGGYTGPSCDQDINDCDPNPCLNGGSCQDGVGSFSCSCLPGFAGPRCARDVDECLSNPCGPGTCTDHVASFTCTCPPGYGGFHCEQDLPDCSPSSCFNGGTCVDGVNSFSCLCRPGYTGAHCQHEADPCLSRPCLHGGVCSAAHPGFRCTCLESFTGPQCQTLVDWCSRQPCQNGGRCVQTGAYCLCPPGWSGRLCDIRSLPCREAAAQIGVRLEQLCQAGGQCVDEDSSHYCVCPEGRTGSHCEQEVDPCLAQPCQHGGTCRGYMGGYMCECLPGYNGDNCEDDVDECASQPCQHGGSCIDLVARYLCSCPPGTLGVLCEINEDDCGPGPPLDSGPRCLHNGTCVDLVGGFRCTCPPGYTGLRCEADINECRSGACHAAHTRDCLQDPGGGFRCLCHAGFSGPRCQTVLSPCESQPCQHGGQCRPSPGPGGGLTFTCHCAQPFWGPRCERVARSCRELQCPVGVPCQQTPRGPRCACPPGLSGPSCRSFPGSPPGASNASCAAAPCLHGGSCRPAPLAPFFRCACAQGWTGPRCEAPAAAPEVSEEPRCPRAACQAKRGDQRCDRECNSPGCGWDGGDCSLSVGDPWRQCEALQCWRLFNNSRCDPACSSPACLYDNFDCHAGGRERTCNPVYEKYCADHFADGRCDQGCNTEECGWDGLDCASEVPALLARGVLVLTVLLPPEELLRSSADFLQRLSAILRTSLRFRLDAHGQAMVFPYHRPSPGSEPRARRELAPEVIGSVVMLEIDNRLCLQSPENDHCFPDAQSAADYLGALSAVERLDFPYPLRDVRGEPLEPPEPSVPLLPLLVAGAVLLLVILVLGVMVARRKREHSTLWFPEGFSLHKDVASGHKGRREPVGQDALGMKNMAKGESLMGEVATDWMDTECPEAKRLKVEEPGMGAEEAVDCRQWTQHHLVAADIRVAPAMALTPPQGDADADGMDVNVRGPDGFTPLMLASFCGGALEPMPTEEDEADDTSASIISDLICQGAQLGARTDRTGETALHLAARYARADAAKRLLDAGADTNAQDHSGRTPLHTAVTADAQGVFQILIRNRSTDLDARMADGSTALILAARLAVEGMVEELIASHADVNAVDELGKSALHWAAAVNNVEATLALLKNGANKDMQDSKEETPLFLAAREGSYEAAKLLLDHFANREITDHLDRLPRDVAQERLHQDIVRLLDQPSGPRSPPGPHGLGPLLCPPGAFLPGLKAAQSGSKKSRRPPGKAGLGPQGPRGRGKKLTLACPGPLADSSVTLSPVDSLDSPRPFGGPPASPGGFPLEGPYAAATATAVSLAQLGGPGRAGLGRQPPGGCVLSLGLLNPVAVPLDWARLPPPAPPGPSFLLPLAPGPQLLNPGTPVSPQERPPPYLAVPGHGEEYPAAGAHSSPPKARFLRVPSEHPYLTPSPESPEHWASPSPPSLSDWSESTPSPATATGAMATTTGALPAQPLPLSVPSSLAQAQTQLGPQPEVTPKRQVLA
Test [10] in a line: small-molecule microarray binders of probe aEGFR, primary screen, biochemical, biotinylated probe, 635/667 nm fluorescence (AID 1097).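 Also: probe is a biotinylated anti-EGFR antibody binding compounds printed on slides; score combines fluorescence near 667 nm and signal to noise of each spot.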 Conditions: higher = more signal.
In test [11] the test system is Plasmodium falciparum Sir2 (PF13_0152, Sir2A). In words: pfSir2 binders on small-molecule microarrays, primary screen, biochemical, small-molecule microarray, 635 nm fluorescence (AID 1098).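 Also: score merges spot fluorescence intensity with its signal-to-noise ratio.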 Conditions: small-molecule microarray binding, fluorescence 635 nm; higher = more signal.
The nature of test [12]: small-molecule microarray binders of probe aDKK1, primary screen, biochemical, biotinylated probe, 635/667 nm fluorescence (AID 1099).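 Also: score merges 667nm spot fluorescence with signal to noise across triplicate slides; reference of the scale not given here.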 Conditions: higher = more signal.
Test [13] in a line: small-molecule microarray binders of probe aCHRDL2, primary screen, biochemical, biotinylated probe, 635/667 nm fluorescence (AID 1100). The following applies: higher = more signal.
The nature of test [14]: splicing luciferase reporter signal modulators, primary screen, spliceosome inhibition project, cell-based, HEK293, splice +/- reporter (AID 1101).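 Also: HEK293 cells carrying a splicing-competent luciferase reporter gene; test concentration not given here.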 Conditions: luminescence, 24 h, higher = more signal, called active from +8 up or from −8 down.
Test [15] concerns the target Fibroblast growth factor 10 (Homo sapiens) (UniProt O15520). In words: FGF10 binders on small-molecule microarrays, primary screen, biochemical, small-molecule microarray, 635 nm fluorescence (AID 1102). The following applies: FGF10 binding, fluorescence 635 nm, higher = more signal.
Test [16] relates to glycogen synthase kinase-3 (GSK3A per assay name; protocol says GSK3B). In words: GSK3 binders on small-molecule microarrays, primary screen, biochemical, small-molecule microarray, 635 nm fluorescence, GSK3A (AID 1103). Also: the record names both GSK3A and GSK3B. The following applies: small-molecule microarray binding, fluorescence 635 nm; higher = more signal.
Test [17] deals with Epidermal growth factor receptor (Homo sapiens) (UniProt P00533). The test can be described thus: EGFR binders on small-molecule microarrays, primary screen, biochemical, small-molecule microarray, 635 nm fluorescence (AID 1104).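 Also: score merges 667 nm emission intensity with spot signal to noise over triplicate slides.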 The following applies: EGFR binding, higher = more signal.
Epidermal growth factor receptor (Homo sapiens), sequence (P00533 whole entry, looked up): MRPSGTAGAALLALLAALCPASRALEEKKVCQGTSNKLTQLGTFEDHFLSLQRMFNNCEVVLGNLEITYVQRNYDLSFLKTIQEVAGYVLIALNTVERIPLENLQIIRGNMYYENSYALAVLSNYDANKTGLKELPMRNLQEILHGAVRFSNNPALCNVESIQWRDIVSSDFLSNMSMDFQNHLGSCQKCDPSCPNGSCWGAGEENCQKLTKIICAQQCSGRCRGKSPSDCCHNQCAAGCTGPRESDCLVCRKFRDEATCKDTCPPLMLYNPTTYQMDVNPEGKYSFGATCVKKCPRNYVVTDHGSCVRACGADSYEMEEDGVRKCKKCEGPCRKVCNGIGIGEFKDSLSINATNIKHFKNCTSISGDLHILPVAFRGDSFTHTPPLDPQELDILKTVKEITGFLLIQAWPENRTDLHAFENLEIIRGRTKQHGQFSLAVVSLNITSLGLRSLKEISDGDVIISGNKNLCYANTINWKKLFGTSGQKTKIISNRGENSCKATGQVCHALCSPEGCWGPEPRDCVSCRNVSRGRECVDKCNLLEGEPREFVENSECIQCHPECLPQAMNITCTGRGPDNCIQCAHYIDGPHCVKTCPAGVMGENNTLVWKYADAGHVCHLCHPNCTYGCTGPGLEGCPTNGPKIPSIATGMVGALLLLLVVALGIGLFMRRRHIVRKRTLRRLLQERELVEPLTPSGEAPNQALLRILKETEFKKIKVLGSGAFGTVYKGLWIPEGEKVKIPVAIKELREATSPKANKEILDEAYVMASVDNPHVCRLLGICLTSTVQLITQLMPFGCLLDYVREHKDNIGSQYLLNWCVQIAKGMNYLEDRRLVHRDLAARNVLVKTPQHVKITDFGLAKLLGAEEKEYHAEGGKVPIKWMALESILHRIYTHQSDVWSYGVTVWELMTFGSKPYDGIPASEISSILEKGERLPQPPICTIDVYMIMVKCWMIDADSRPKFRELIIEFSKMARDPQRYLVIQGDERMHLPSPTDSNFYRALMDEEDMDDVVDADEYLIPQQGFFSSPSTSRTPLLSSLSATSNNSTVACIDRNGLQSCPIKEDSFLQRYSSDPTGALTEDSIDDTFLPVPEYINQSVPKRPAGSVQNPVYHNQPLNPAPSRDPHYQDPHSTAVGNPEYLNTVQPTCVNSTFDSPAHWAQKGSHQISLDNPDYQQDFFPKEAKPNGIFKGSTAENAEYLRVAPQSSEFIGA
Test [18] addresses Follistatin-related protein 3 (Homo sapiens) (UniProt O95633). The test can be described thus: FSTL3 binders on small-molecule microarrays, primary screen, biochemical, small-molecule microarray, 635 nm fluorescence (AID 1105).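 Also: score merges emission near 667 nm and signal to noise per printed spot across three slides.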 The following applies: FSTL3 binding, higher = more signal.
The target of test [19] is Dickkopf-related protein 1 (Homo sapiens) (UniProt O94907). The test can be described thus: DKK1 binders on small-molecule microarrays, primary screen, biochemical, small-molecule microarray, 635 nm fluorescence scan (AID 1106).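 Also: score merges emission near 667 nm with signal to noise over three replicate slides.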 The following applies: DKK1 binding, higher = more signal.
Dickkopf-related protein 1 (Homo sapiens), sequence (O94907 whole entry, looked up): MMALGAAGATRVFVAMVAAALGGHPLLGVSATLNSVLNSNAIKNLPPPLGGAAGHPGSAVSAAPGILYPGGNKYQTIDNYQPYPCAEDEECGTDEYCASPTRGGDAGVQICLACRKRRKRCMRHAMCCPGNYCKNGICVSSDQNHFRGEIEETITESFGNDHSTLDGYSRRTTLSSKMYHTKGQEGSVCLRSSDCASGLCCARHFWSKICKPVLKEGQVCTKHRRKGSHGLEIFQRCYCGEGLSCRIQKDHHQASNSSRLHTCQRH
Test [20] deals with Inhibin beta A chain (activin A). The test can be described thus: INHBA (activin A) binders on microarrays, primary screen, biochemical, small-molecule microarray, 635 nm fluorescence scan (AID 1107).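 Also: mouse activin A protein probed at 4.33 µg/mL on printed slides; score merges bound-protein fluorescence near 667 nm with spot signal-to-noise.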 The following applies: small-molecule microarray binding, higher = more signal.

Active and inactive are the calls of the source.

Fibroblast growth factor 10 (Homo sapiens), sequence (O15520 whole entry, looked up): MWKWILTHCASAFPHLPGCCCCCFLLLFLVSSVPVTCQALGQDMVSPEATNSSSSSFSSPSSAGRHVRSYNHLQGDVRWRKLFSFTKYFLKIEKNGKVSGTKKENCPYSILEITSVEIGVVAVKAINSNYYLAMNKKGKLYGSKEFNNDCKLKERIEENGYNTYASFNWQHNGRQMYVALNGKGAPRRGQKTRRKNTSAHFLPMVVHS
Follistatin-related protein 3 (Homo sapiens), sequence (O95633 whole entry, looked up): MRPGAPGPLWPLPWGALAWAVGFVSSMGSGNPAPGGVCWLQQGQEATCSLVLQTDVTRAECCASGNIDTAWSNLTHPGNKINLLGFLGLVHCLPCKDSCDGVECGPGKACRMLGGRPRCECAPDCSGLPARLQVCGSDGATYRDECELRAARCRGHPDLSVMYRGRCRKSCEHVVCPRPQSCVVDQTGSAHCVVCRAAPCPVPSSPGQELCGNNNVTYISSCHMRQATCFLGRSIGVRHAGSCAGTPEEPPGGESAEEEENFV
Torsin-1A-interacting protein 2 (Homo sapiens), sequence (Q8NFQ8 whole entry, looked up): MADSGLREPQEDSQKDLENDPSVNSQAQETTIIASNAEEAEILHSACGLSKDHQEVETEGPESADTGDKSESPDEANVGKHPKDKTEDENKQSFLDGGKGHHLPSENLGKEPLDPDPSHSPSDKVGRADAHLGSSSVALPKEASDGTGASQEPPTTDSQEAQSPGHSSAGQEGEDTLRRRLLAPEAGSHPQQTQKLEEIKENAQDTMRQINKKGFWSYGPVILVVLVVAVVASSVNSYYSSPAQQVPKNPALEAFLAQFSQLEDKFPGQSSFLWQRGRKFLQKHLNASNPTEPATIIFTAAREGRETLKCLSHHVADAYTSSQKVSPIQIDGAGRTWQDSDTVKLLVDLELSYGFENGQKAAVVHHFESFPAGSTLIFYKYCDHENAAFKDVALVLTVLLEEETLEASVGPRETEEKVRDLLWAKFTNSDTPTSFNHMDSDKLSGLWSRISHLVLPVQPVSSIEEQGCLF

Turning to `CC=CC(O)C1C=CC2C(=O)N(c3ccccc3)C(=O)C2N1Nc1ccc([N+](=O)[O-])cc1` (stereo not given), the composite z-score in [1] was 0.725; in test [5], 2.65; in test [7], -0.0931; in [8], 0.257; in test [9], 0.512; in test [10], 0.0007. The composite z-score in test [11] was 0.563; in [12], -0.0639; in test [13] it was 0.0737; in test [15], 0.455; in [16], 0.464; in [17], 0.496. The figures for the composite z-score in test [18], in [19] and in test [20] were 0.501, 0.113 and 0.896, respectively. Moreover, the z-score in test [2] is -0.0987 (inactive); in test [3], 1.17 (inactive); in test [4], 1.44 (inactive); in test [6] it was -0.699 (inactive); in test [14], 0.43 (inactive).
With `CC(C)(C)OC(=O)CC[C@]1(C(=O)N2CCOCC2)N=C(c2ccc(OCCCO)cc2)O[C@H]1c1ccccc1`, the composite z-score was 0.587 in test [1]; 2.52 in test [5]; 0.0038 in test [7]; 1.26 in test [8]; 0.348 in test [9]; -0.0656 in test [10]. The composite z-score in test [11] is 1.65; in [12], 0.126; in [13], 0.417; in test [15], 1.05; in test [16] it was 0.488; in [17], -0.433. Besides, the composite z-score in test [18] is 0.0033; in [19], -0.158; in test [20], 0.456. For the same compound, the z-score in test [2] was 0.0164 (inactive); in test [3] it was -0.988 (inactive); in test [4], -0.439 (inactive); in test [6], 0.961 (inactive); in test [14], 0.12 (inactive).
As to `O=C1NC(=O)C2C1C=CC(C(O)c1c(F)cccc1Cl)N2Nc1ccccn1` (stereo not given), the composite z-score is 0.409 in test [1]; -0.191 in test [5]; 0.21 in [7]; 0.148 in test [8]; 0.01 in test [9]; 0.213 in [10]. In addition, the composite z-score in [11] turned out to be 0.419; in test [12] it was 0.282; in [13], 0.171; in test [15], 0.48; in test [16], 0.198; in [17] it was 0.409. Besides, the composite z-score stood at 0.262 in test [18], 0.465 in [19] and 1.13 in [20]. Also, the z-score in test [2] was 0.107 (inactive); in test [3], 0.983 (inactive); in test [4], 0.0515 (inactive); in test [6], -0.764 (inactive); in test [14] it was 0.824 (inactive).
Consider `COc1ccccc1CN1C(=O)c2ccccc2[C@](Cc2ccccc2I)(C(=O)NC(C)C)[C@@H]1c1ccc(CO)cc1`, for which the composite z-score is 1.53 in [1]; 2.05 in test [5]; -0.158 in [7]; 1.22 in test [8]; 1.06 in test [9]; 0.0583 in test [10]. The composite z-score in [11] is 0.672; in test [12], -0.132; in test [13], -0.0563; in [15], 1.32; in test [16], 1.3; in [17] it was 0.457. For the same compound, the composite z-score in [18] is 1.28; in test [19], 0.312; in test [20], -0.0084. Besides, the z-score in test [2] was 0.188 (inactive); in [3], 0.0889 (inactive); in test [4], 0.152 (inactive); in [6] it was -1.01 (inactive); in test [14], -0.691 (inactive).
As to `C=CCOC(=O)[C@@H]1[C@H]2C(=O)O[C@H](c3ccccc3)[C@H](c3ccccc3)N2[C@H](c2ccc(OCCOC(=O)[C@H]3C[C@H]4C(=O)N[C@@H](CCCC[N+](C)(C)C)C(=O)N4[C@H]3c3ccc(O)cc3)cc2)[C@@]12C(=O)Nc1ccc(I)cc12`, the composite z-score in test [1] is 1.53; in [5], 2.64; in [7], -0.126; in test [8], 1.94; in test [9], 1.05; in test [10], -0.027. Besides, the composite z-score in test [11] was 1.6; in test [12] it was -0.144; in test [13], -0.248; in test [15], 1.46; in test [16], 1.33; in test [17], 1.18. For the same compound, the values for the composite z-score in [18], in [19] and in test [20] were 1.51, 1.03 and 0.467, respectively. The z-score in test [2] was 1.86 (inactive); in test [3], 1.49 (inactive); in test [4], 4.28 (inactive); in test [6] it was -0.0021 (inactive); in [14], -0.178 (inactive).
Take `O=C1O[C@@H](c2ccccc2)[C@@H](c2ccccc2)N2[C@@H](c3ccccc3OCCO)[C@]3(C(=O)Nc4ccccc43)[C@@H](C(=O)NC[C@H](O)c3ccccc3)[C@H]12`: the composite z-score in [1] is 1.4; in [5], 2.69; in test [7], -0.139; in [8], -0.84; in test [9] it was -0.359; in test [10] it was -0.207. Moreover, the composite z-score in [11] is 1.11; in test [12], 0.597; in [13], 0.76; in test [15], -0.369; in test [16], 0.342; in test [17], -0.528. For the same compound, the composite z-score is 0.0805 in test [18], -0.547 in test [19] and -0.189 in test [20]. For the same compound, the z-score in [2] is 2.62 (inactive); in test [3], 1.68 (inactive); in [4], 5.71 (inactive); in [6], -0.467 (inactive); in test [14], -1.66 (inactive).
Take `COc1ccccc1CN1C(=O)c2ccccc2[C@@H](C(=O)NC(C)C)[C@@H]1c1ccc(CO)cc1`: the composite z-score in test [1] is 1.51; in [5] it was 2.36; in [7], 0.12; in [8], 0.885; in test [9], 1.09; in test [10] it was 0.14. For the same compound, the composite z-score is 0.567 in test [11]; 0.711 in test [12]; 0.756 in [13]; 1.33 in test [15]; 1.23 in [16]; 0.754 in test [17]. Moreover, the figures for the composite z-score in test [18], in [19] and in test [20] were 1.24, 0.673 and 0.93, respectively. The z-score was -0.309 (inactive) in [2]; -0.0831 (inactive) in test [3]; -0.352 (inactive) in test [4]; 1.02 (inactive) in [6]; 0.011 (inactive) in test [14].
With `CCOC(=CC(=O)OC)CC(O)c1cccc(Cl)c1` (stereo not given), the composite z-score in test [1] was 1.39; in test [5] it was 2.4; in [7] it was -0.125; in test [8], -0.673; in test [9], 0.27; in test [10], -0.128. For the same compound, the composite z-score in [11] was 0.971; in [12], -0.132; in test [13] it was 0.445; in [15], -0.617; in [16] it was 0.982; in test [17], -0.779. For the same compound, the composite z-score in test [18] was -0.151; in test [19] it was -1.3; in [20], -0.297. In addition, the z-score was -4.05 (inactive) in test [2]; -7.01 (inactive) in [3]; -1.53 (inactive) in test [4]; 0.341 (inactive) in test [6]; -1.02 (inactive) in test [14].
Take `CN(C)CCCNC(=O)[C@@]1(C)c2ccccc2C(=O)N(Cc2cc(C(F)(F)F)cc(C(F)(F)F)c2)[C@H]1c1ccc(CO)cc1`: the composite z-score in test [1] is 0.0376; in test [5], 0.324; in test [7], -0.192; in test [8] it was -1.19; in [9] it was -0.35; in [10] it was -0.186. In addition, the composite z-score is 1.01 in test [11]; 0.202 in test [12]; 0.0634 in test [13]; -0.753 in test [15]; -0.477 in [16]; -1.9 in [17]. In addition, the composite z-score in test [18] was -1.14; in test [19], -0.992; in test [20] it was -1.34. Moreover, the z-score in test [2] was 0.113 (inactive); in [3], -1.83 (inactive); in test [4], -0.945 (inactive); in test [6] it was -0.72 (inactive); in test [14] it was -1.24 (inactive).
